This note sets out measurements from ChEMBL document CHEMBL1961873, “Compounds: GSK PKIS; Assays: Nanosyn kinase panel” (2012).

Assay [1] has as its target High affinity nerve growth factor receptor (Homo sapiens) (UniProt P04629). As to conditions: at 1 µM.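 Further: each value is the mean percent inhibition of TRKA.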
The target of assay [2] is BDNF/NT-3 growth factors receptor (Homo sapiens) (UniProt Q16620). Particulars: at 0.1 µM.
Assay [3] shares this target. Particulars: at 1 µM.
In assay [4] the target is NT-3 growth factor receptor (Homo sapiens) (UniProt Q16288). Particulars: at 0.1 µM.
The target is the same in assay [5]. Particulars: at 1 µM.
The target of assay [6] is T1, Tyrosine-protein kinase TXK (Homo sapiens) (UniProt P42681).
T1 sequence (whole entry): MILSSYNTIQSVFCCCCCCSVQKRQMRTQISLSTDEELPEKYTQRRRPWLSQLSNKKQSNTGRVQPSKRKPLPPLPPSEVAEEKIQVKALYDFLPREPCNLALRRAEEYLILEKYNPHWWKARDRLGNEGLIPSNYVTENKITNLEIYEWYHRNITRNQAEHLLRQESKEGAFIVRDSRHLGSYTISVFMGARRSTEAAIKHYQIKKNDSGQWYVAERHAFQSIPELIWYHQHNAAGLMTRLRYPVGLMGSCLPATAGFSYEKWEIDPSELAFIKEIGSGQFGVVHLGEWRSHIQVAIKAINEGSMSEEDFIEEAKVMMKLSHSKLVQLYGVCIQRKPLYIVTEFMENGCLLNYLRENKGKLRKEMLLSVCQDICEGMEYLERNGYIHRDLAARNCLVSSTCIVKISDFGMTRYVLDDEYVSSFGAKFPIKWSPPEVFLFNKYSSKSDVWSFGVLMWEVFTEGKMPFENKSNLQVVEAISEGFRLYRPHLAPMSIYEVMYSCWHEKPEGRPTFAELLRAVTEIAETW
Particulars: at 0.1 µM.

The target of assay [7] is T1, Tyrosine-protein kinase TXK (Homo sapiens). Particulars: at 1 µM.
For assay [8], the target named is Non-receptor tyrosine-protein kinase TYK2 (Homo sapiens) (UniProt P29597). As to conditions: at 0.1 µM.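 Further: each value is a mean of the inhibition readings.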
For assay [9], the target named is T2, Dual specificity protein kinase TTK (Homo sapiens) (UniProt P33981).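 Further: reported figures are mean TTK inhibition at 1 µM.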
T2 sequence (whole entry): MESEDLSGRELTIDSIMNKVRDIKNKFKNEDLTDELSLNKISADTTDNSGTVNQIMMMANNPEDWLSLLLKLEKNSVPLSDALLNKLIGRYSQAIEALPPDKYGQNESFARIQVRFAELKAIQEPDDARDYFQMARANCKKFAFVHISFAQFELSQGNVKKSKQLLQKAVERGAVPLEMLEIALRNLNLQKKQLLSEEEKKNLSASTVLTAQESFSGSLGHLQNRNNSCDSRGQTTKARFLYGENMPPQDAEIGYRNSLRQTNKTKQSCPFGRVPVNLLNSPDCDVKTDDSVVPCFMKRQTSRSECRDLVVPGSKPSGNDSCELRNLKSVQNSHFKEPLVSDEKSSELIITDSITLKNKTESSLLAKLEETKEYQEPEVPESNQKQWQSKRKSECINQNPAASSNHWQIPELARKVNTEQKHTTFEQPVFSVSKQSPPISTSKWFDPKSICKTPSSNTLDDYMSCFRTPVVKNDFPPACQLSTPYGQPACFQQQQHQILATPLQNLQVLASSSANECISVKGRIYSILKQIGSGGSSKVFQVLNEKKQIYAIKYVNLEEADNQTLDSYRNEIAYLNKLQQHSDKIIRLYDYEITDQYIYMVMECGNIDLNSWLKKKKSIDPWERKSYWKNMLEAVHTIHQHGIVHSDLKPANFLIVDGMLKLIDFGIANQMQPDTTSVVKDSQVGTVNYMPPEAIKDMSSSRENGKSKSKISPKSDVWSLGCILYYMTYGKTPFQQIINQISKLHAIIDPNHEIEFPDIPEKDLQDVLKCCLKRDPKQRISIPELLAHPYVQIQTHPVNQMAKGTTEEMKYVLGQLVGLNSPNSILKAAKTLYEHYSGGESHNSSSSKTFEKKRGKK
As to conditions: at 1 µM.

The target of assay [10] is T3, Aurora kinase A (Homo sapiens) (UniProt O14965).
T3 sequence (whole entry): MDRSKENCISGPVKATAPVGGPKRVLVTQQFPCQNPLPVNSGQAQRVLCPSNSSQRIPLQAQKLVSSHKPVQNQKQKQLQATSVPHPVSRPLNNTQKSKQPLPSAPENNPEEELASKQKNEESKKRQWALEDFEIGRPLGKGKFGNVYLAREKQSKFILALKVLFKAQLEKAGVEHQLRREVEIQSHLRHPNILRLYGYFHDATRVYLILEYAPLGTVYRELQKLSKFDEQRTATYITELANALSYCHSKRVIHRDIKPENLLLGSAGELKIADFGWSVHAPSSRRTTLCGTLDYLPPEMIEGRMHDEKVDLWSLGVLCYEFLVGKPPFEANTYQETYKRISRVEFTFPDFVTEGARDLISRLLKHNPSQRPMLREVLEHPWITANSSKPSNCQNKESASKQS
As to conditions: at 0.1 µM.

Assay [11] deals with T3, Aurora kinase A (Homo sapiens). As to conditions: at 1 µM.
The target in assay [12] is Aurora kinase B (Homo sapiens) (UniProt Q96GD4). As to conditions: at 0.1 µM.
The target is the same in assay [13]. As to conditions: at 1 µM.
For assay [14], the target named is T4, Aurora kinase C (Homo sapiens) (UniProt Q9UQB9).
T4 sequence (whole entry): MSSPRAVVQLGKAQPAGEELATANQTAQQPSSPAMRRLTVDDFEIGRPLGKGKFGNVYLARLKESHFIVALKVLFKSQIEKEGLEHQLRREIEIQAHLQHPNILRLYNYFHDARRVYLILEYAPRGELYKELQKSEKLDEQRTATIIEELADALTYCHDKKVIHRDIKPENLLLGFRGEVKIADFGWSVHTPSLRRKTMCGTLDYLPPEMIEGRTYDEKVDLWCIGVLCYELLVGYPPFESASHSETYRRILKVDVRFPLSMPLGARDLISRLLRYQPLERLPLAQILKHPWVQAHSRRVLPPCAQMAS
As to conditions: at 0.1 µM.

The target of assay [15] is T4, Aurora kinase C (Homo sapiens). Particulars: at 1 µM.
Assay [16] deals with Serine/threonine-protein kinase 10 (Homo sapiens) (UniProt O94804). Particulars: at 0.1 µM.
The target is the same in assay [17]. As to conditions: at 1 µM.
The target of assay [18] is T5, Mitogen-activated protein kinase kinase kinase kinase 2 (Homo sapiens) (UniProt Q12851).
T5 sequence (whole entry): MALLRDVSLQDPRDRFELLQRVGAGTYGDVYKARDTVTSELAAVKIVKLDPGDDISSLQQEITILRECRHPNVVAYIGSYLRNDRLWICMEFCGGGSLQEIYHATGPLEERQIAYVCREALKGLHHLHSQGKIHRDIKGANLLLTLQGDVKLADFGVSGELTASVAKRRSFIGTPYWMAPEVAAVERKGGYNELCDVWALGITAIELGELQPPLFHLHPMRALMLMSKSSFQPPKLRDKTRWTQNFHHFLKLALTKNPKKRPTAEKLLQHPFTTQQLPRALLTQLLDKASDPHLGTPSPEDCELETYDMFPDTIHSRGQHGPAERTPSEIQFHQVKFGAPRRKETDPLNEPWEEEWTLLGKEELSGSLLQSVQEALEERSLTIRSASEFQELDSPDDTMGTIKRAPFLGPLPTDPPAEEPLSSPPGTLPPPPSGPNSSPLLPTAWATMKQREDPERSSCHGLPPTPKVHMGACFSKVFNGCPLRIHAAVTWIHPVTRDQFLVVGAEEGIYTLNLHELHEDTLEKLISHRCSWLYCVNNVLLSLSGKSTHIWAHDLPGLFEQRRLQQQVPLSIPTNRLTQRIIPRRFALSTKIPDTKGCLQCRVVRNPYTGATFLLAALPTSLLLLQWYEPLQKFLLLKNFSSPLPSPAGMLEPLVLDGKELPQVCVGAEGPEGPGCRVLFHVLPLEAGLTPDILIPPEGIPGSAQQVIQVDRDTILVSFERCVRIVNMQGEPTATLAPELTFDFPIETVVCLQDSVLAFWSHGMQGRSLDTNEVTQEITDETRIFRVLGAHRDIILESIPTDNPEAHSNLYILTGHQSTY
Particulars: at 0.1 µM.

Assay [19] deals with T5, Mitogen-activated protein kinase kinase kinase kinase 2 (Homo sapiens). Particulars: at 1 µM.
Assay [20] has as its target Mitogen-activated protein kinase kinase kinase kinase 4 (Homo sapiens) (UniProt O95819). As to conditions: at 0.1 µM.

Sequence of NT-3 growth factor receptor (Homo sapiens) (Q16288 32-839 limits assumed): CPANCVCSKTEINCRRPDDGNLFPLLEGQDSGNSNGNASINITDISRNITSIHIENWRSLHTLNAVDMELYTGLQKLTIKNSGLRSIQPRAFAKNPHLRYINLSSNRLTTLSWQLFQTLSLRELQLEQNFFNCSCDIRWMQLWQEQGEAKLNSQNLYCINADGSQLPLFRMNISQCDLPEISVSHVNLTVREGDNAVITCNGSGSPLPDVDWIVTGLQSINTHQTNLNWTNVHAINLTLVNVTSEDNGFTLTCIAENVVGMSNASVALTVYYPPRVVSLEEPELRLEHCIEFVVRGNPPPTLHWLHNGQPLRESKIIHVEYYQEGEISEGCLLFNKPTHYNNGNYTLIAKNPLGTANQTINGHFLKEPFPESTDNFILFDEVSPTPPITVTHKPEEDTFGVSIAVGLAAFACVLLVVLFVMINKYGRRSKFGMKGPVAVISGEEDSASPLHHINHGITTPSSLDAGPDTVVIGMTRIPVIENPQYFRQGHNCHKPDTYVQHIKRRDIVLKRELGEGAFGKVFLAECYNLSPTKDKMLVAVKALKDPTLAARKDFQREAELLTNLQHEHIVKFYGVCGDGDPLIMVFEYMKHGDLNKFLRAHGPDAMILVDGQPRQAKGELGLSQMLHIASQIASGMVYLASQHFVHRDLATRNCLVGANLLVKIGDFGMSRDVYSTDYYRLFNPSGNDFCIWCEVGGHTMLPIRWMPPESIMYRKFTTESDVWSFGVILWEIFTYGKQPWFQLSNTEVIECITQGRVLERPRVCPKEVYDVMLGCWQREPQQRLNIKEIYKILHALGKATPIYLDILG
Sequence of Non-receptor tyrosine-protein kinase TYK2 (Homo sapiens) (P29597 whole entry): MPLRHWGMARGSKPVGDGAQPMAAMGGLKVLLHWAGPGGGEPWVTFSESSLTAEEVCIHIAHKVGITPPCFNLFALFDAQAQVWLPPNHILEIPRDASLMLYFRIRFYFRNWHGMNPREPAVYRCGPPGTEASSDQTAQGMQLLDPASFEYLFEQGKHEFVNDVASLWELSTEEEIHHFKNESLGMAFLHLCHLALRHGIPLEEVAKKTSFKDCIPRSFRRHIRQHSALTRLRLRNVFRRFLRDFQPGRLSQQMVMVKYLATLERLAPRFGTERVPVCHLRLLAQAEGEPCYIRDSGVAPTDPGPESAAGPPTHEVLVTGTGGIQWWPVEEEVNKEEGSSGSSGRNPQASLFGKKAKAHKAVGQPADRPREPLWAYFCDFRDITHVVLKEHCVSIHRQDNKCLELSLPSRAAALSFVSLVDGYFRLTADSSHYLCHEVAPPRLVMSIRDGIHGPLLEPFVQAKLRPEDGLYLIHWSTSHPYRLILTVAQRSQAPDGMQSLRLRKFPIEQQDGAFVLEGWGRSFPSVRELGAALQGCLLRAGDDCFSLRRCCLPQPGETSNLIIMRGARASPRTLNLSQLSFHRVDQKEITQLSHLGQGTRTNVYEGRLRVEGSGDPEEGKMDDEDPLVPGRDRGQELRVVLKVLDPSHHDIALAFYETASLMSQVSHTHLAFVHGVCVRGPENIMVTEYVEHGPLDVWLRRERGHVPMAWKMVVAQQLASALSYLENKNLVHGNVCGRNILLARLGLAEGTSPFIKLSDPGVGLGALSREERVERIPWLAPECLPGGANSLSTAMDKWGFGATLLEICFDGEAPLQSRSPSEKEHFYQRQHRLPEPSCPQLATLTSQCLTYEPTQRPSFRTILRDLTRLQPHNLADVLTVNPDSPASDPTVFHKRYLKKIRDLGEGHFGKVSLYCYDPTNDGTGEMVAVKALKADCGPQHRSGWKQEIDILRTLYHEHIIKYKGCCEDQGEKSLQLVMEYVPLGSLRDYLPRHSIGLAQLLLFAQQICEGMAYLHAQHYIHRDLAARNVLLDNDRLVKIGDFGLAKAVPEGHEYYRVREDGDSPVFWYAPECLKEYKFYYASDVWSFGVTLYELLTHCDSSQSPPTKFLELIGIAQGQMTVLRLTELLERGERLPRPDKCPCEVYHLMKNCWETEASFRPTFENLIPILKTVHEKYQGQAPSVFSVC
Sequence of Aurora kinase B (Homo sapiens) (Q96GD4 whole entry): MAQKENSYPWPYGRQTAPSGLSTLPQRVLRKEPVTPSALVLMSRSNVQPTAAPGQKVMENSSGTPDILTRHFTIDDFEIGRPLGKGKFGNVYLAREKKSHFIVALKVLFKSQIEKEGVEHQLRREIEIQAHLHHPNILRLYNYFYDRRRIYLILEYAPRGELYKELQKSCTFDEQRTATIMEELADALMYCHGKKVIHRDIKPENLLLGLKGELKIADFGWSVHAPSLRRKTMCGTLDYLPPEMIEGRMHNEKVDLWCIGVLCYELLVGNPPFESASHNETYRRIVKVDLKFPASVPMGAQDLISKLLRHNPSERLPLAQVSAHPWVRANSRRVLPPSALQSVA
Sequence of Serine/threonine-protein kinase 10 (Homo sapiens) (O94804 whole entry, looked up): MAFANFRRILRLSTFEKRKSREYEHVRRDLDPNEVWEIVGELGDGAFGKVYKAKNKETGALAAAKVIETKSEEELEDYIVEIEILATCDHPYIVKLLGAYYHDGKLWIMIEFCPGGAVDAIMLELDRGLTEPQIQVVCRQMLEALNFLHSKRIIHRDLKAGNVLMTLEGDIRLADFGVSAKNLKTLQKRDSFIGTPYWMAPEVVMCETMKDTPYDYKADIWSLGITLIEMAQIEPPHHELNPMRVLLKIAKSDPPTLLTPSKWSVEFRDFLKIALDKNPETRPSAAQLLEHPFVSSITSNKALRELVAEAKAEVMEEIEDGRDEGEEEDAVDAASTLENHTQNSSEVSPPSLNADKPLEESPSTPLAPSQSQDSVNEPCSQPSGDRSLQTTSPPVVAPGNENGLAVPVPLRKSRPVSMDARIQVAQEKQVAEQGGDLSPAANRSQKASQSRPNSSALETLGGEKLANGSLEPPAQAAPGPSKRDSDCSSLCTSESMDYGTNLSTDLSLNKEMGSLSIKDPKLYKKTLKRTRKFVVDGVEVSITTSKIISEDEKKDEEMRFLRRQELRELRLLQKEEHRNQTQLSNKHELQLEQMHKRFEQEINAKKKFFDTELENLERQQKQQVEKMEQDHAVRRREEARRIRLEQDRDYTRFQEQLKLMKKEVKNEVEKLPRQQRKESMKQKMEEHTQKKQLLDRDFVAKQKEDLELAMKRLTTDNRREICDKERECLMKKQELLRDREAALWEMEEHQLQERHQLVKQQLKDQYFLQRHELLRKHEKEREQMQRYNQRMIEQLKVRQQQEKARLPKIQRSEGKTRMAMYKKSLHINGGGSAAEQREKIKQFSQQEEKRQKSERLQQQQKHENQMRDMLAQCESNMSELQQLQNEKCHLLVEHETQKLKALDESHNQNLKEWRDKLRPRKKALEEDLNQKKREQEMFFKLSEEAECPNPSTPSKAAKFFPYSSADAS
Sequence of Mitogen-activated protein kinase kinase kinase kinase 4 (Homo sapiens) (O95819 2-1239 limits assumed): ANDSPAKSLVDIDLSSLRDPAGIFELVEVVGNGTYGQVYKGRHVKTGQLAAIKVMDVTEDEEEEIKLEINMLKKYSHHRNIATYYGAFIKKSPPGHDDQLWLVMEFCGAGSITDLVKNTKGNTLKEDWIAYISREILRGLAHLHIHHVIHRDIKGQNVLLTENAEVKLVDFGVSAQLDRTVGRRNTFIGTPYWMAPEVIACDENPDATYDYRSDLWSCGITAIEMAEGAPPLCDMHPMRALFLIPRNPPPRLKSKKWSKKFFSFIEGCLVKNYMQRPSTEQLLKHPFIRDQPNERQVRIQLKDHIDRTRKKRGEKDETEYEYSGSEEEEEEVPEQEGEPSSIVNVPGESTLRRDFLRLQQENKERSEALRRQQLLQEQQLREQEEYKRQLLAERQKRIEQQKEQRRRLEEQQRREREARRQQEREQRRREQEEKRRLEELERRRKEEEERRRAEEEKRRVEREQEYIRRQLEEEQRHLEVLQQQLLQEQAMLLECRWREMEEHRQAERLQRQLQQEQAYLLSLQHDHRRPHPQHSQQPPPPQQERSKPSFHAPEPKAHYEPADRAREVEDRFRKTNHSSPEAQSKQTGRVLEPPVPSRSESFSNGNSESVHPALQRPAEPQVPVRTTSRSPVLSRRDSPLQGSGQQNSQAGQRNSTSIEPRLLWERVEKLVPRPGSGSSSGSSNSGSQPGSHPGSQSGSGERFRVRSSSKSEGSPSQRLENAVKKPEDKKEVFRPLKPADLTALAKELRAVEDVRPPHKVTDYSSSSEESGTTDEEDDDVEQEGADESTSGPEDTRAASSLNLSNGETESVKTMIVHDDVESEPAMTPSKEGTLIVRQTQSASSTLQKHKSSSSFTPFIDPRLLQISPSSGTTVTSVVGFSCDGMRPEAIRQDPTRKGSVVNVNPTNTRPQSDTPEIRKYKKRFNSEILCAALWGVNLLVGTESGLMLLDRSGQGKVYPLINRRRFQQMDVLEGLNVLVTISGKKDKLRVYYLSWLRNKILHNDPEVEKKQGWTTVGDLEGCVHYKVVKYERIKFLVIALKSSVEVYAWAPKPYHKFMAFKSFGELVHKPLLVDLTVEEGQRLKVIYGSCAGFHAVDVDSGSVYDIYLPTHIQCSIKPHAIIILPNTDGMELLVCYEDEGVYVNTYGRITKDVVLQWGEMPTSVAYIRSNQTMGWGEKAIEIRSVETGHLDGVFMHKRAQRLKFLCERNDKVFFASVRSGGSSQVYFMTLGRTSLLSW

What is called inhibition is the change of the read-out against control, counted positive when it falls. On to `OCCCNc1nccc(-c2c(-c3ccc(F)cc3)nn3cc(C(F)(F)F)ccc23)n1`, for which the inhibition in assay [1] stood at 1.07%; in [2], 1.2%; in assay [3], 1.1%; in assay [4] it was 2.9%; in assay [5] it was 2.72%; in [6] it was 4.77%. For the same molecule, the inhibition in [7] is 6.39%; in assay [8], -6.14%; in [9], 4.7%; in [10] it was 0.87%; in [11] it was 7.6%; in [12], 3.85%. Also, the inhibition in [13] was found to be 9.08%; in assay [14], 0.36%; in [15] it was 2.19%; in assay [16], 6.36%; in assay [17] it was 8.12%; in assay [18], 0.6%. In addition, the inhibition in assay [19] stood at 3.51%; in assay [20] it was 5.34%.

Take `O=C(O[C@H]1CN[C@H](C#Cc2cc3ncnc(Nc4ccc5c(ccn5Cc5cc(F)ccc5F)c4)c3s2)C1)N1CCOCC1`: the inhibition stood at 0.61% in assay [1]; 1.99% in assay [2]; 3.22% in [3]; 2.18% in assay [4]; 2.92% in assay [5]; 3.8% in assay [6]. The inhibition in assay [7] was 5.25%; in assay [8], -1.85%; in assay [9], 9.66%; in assay [10], 4.5%; in assay [11] it was 9.24%; in assay [12], 5.02%. Also, the inhibition turned out to be 8.88% in assay [13]; 1.44% in assay [14]; 9.49% in [15]; 8.09% in assay [16]; 7.76% in [17]; 1.18% in [18]. The inhibition in assay [19] came to 2.82%; in assay [20], 5.04%.

As for `N#Cc1cccc(Nc2ncc(-c3ccccc3)o2)c1`, the inhibition in assay [1] came out at 12.6%; in [2], 3.16%; in assay [3], 26.5%; in assay [4] it was 4.53%; in assay [5], 25.1%; in assay [6], 1.62%. The inhibition is 3.17% in assay [7]; -5.06% in [8]; 8.8% in assay [9]; 1.03% in assay [10]; 11.6% in assay [11]; 4.81% in assay [12]. For the same molecule, the inhibition is 1.97% in assay [13]; 1.44% in [14]; 5.62% in assay [15]; 2.27% in [16]; 3.84% in [17]; 0.79% in assay [18]. Also, the inhibition in assay [19] amounted to 2.94%; in assay [20] it was 4.93%.

With `O=C(O[C@H]1CN[C@H](C#Cc2cc3ncnc(Nc4ccc5c(cnn5Cc5ccccc5)c4)c3s2)C1)N1CCOCC1`, the inhibition in assay [1] is 2.5%; in assay [2], -1.64%; in assay [3], -0.38%; in assay [4], -0.59%; in [5] it was 1.3%; in assay [6] it was 0.8%. Besides, the inhibition in assay [7] was 2.69%; in assay [8], 1.26%; in [9], 6.25%; in assay [10], 1.41%; in [11] it was 3.44%; in assay [12], 0.76%. In addition, the inhibition in assay [13] was determined as 11.1%; in assay [14], 2.11%; in assay [15], 27.6%; in assay [16] it was 0.93%; in assay [17], 7.07%; in assay [18], 0.52%. The inhibition was 2.14% in assay [19] and -0.91% in [20].
